Rv3671c inh: inhibits the M. tuberculosis serine protease Rv3671c; AID 2606; 320,000 compounds, 0.048% hits; inhibition, % at 5.96 µM; P9WHR9; in the data active = inhibition above about 38%;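 also: extracellular domain of Rv3671c used as enzyme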
Target sequence (P9WHR9 whole entry, looked up, the tested form may be a part): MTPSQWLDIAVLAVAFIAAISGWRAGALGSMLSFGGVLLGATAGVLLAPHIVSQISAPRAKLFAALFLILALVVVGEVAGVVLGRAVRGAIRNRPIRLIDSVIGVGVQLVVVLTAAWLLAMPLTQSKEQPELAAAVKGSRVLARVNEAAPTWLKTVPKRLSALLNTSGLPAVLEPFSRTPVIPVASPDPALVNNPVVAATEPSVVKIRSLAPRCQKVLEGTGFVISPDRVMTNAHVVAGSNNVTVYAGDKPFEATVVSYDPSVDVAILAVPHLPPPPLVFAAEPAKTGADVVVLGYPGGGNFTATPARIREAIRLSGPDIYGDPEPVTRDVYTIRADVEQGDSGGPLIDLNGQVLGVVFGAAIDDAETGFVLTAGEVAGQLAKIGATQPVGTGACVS
PriA SSB inh: inhibitors of Klebsiella pneumoniae PriA binding to SSB C-terminal tail | AlphaScreen SSBct-PriA binding, biotinylated peptide | 430,000 compounds, 0.6% hits | inhibition, % at 33 µM; in the data active = inhibition mostly above about 37%, no sharp cut-off; inactive = mostly below about 20%
Mtb UGM inh: Mtb UDP-galactopyranose mutase inhibition; P9WIQ1; purified UGM, fluorescence polarization probe displacement; AID 504406; 320,000 compounds, 0.06% hits; inhibition, % at 10 µM; in the data active = inhibition above about 10%, passing the limit was not always enough
Mtb betalactam: beta-lactam sensitization of Mtb H37Rv. M. tuberculosis H37Rv growth with meropenem, percent inhibition. inhibition, % at 25 µM. 330,000 compounds, 0.27% hits; call rule not given here;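 also: growth measured after seven days incubation then overnight dye step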
RecA intein inh: Mtb RecA intein splicing inhibition; P9WHJ3; cell-free RecA intein splicing, fluorescence; inhibition, % (no concentration beside the values); 290,000 compounds, 0.75% hits; AID 2221; in the data active = inhibition above about 30%
Large screens that a line does not name were inactive; ! = not confirmed by another sample. Sampled rows, rich in hits. Any-hit rate of the full collection: about 1.1%.

COc1ccc(/C=N/NC(=O)c2nn(-c3ccccc3)c(=O)c3c(N)scc23)cc1	RecA intein inh 68 (no result: PriA SSB inh)
CCC(CC)NC(=O)Nc1cccc(C)c1C	none
O=c1[nH]cnc2cc(-c3ccc(Br)cc3)sc12	none
Cc1nc2cc(NS(=O)(=O)c3ccc(Cl)c(C(F)(F)F)c3)ccc2s1	none (no result: Rv3671c inh, Mtb UGM inh, Mtb betalactam, RecA intein inh)
CC(=O)c1ccc(N=Nc2ccc(N(C)C)cc2)cc1	none
COCCNC(=S)NN=C(C)c1ccccc1O	none (no result: Rv3671c inh, Mtb UGM inh, Mtb betalactam, RecA intein inh)
NNc1nc(-c2ccccn2)nc2c1CCC2	PriA SSB inh 165 (no result: Rv3671c inh, Mtb UGM inh, Mtb betalactam, RecA intein inh)
Cc1ccc2ccc3cccnc3c2n1	PriA SSB inh 50
COc1cc(OC)cc(C(=O)N(CCCn2ccnc2)c2nc3cc(C)cc(C)c3s2)c1	PriA SSB inh 40 (no result: Rv3671c inh, Mtb UGM inh, Mtb betalactam, RecA intein inh)
COc1cccc(C(=O)N2CCN(c3nc4ccc(OC(F)(F)F)cc4s3)CC2)c1OC	none (no result: Rv3671c inh, Mtb UGM inh, Mtb betalactam, RecA intein inh)
O=C(CN1CC(=O)Oc2ccccc21)OCC(=O)c1ccccc1	PriA SSB inh 92
CCOC(=O)c1c(C)[nH]c2cc(Br)c(O)cc12	none
O=[N+]([O-])c1nn(-c2ccccc2)n(O)c1=NC1CCCCCC1	PriA SSB inh 64 (no result: Rv3671c inh, Mtb UGM inh, Mtb betalactam, RecA intein inh)
COc1ccc(C2C(=C(O)c3ccc4c(c3)OCCO4)C(=O)C(=O)N2Cc2cccnc2)cc1OC (stereo unspecified)	none (no result: Rv3671c inh, Mtb UGM inh, Mtb betalactam, RecA intein inh)
CCCN1CCCc2cc(CCNS(=O)(=O)c3ccccc3Cl)ccc21	PriA SSB inh active! (no result: Rv3671c inh, Mtb UGM inh, Mtb betalactam, RecA intein inh)
Cc1cc(NC(=O)CSc2ccc(NC(=O)C(C)C)nn2)on1	none (no result: Rv3671c inh, Mtb UGM inh, Mtb betalactam, RecA intein inh)
O=c1oc2c3c4c(cc2s1)CCCN4CCC3	PriA SSB inh 52
O=C(NCCn1ncc2c(N3CCOCC3)ncnc21)C1(c2ccccc2)CCOCC1	none (no result: Rv3671c inh, Mtb UGM inh, Mtb betalactam, RecA intein inh)
CCOC(=O)N1CCN(C(=O)C(=O)Nc2ccc3nc4n(c(=O)c3c2)CCCCC4)CC1	PriA SSB inh 104
Cc1cncn(CCNC(=O)Nc2ccc(Cl)c(Cl)c2)c1=O	none (no result: Rv3671c inh, Mtb UGM inh, Mtb betalactam, RecA intein inh)
Cc1cc(C)c(C(=O)CSc2cccc3cccnc23)cc1C	PriA SSB inh 59 (no result: Rv3671c inh, Mtb UGM inh, Mtb betalactam, RecA intein inh)
COc1ccc(C(=O)Nc2nnc(-c3ccc(Br)cc3)o2)cc1OC	none (no result: Rv3671c inh, Mtb UGM inh, Mtb betalactam, RecA intein inh)
O=C(Nc1nnc(C2CCCO2)o1)C(c1ccccc1)c1ccccc1 (stereo unspecified)	PriA SSB inh 84 (no result: Rv3671c inh, Mtb UGM inh, Mtb betalactam, RecA intein inh)
O=C(CNC(=O)C(c1ccccc1)c1ccccc1)NN=Cc1ccc(O)c([N+](=O)[O-])c1	none (no result: Rv3671c inh, Mtb UGM inh, Mtb betalactam, RecA intein inh)
COc1ccc(C(=O)NCc2sc3nc(-c4ccc(F)cc4)cn3c2C)nn1	none (no result: Rv3671c inh, Mtb UGM inh, Mtb betalactam, RecA intein inh)
O=C(CSc1cccc2cccnc12)N1CCc2ccccc2C1	PriA SSB inh 91 (no result: Rv3671c inh, Mtb UGM inh, Mtb betalactam, RecA intein inh)
O=C(NCCN1CCO[C@H](c2ccccc2)C1)C(=O)NCc1ccccc1Cl	none (no result: Rv3671c inh, Mtb UGM inh, Mtb betalactam, RecA intein inh)
COc1ccc(C(=O)NCC2CCN(C(=O)c3ccoc3)CC2)cc1F	none (no result: Rv3671c inh, Mtb UGM inh, Mtb betalactam, RecA intein inh)
O=C(CSc1ccc(-c2ccccn2)nn1)Nc1ccc(F)cc1	none (no result: Rv3671c inh, Mtb UGM inh, Mtb betalactam, RecA intein inh)
Nn1c(SCc2ccccc2)nnc1-c1ccccn1	PriA SSB inh 45
O=C(Nc1nnc(C2CCCO2)o1)c1cc2ccccc2o1 (stereo unspecified)	none (no result: Rv3671c inh, Mtb UGM inh, Mtb betalactam, RecA intein inh)
CSc1ccc([C@@H](O)CNC(=O)c2c(-c3ccccc3Cl)noc2C)cc1	none (no result: Rv3671c inh, Mtb UGM inh, Mtb betalactam, RecA intein inh)
CCC(C)N(CC(=O)Nc1cccc(C)c1C)C(=O)CCl (stereo unspecified)	RecA intein inh 43
COc1ccccc1NC(=O)C1CCN(S(=O)(=O)c2cccs2)CC1	Mtb UGM inh 17 (no result: RecA intein inh)
COc1ccccc1NC(=O)c1sc2nc(Cc3ccccc3)cc(C(F)(F)F)c2c1N	Mtb UGM inh 30
COC(=O)c1ccc(NC(=O)CSc2ccc(-c3ccccn3)nn2)cc1	PriA SSB inh 37!
O=C(CSc1ccc(-c2ccccn2)nn1)Nc1cccc([N+](=O)[O-])c1	PriA SSB inh 48 (no result: Rv3671c inh, Mtb UGM inh, Mtb betalactam, RecA intein inh)
COc1ccc(CCNC(=O)CSc2ccc(-c3ccccn3)nn2)cc1OC	PriA SSB inh 94 (no result: Rv3671c inh, Mtb UGM inh, Mtb betalactam, RecA intein inh)
O=C(c1ccccn1)N1Cc2cnc(N3CCOCC3)nc2C1	none (no result: Rv3671c inh, Mtb UGM inh, Mtb betalactam, RecA intein inh)
O=C(Oc1ccc(N(C(=O)c2ccc(Cl)cc2)S(=O)(=O)c2ccc(F)cc2)c2ccccc12)c1ccc(Cl)cc1	none (no result: Rv3671c inh, Mtb UGM inh, Mtb betalactam, RecA intein inh)
Nc1cccc(N2C(=O)c3cccc4c(N)ccc(c34)C2=O)c1	Mtb UGM inh 29
O=C(c1ccc2nsnc2c1)N1CCC(c2ccc3c(c2)OCO3)C1 (stereo unspecified)	none (no result: Rv3671c inh, Mtb UGM inh, Mtb betalactam, RecA intein inh)
COc1ccccc1OCC(=O)NCCc1ccc2c(c1)CCCN2C	PriA SSB inh 45 (no result: Rv3671c inh, Mtb UGM inh, Mtb betalactam, RecA intein inh)
Cc1csc(NC(=O)CSc2ccc(-c3ccccn3)nn2)n1	PriA SSB inh 63
Cc1cc(C)c(S(=O)(=O)/N=C2\C=C(NS(=O)(=O)c3ccccc3)C(=O)c3ccccc32)c(C)c1	none (no result: PriA SSB inh)

Screens as filed in PubChem BioAssay.
